# Source: PubChem BioAssay (EPA / NIEHS)
# Records with an inconclusive call do not appear. The source holds several records for some structures; these can differ, active in one and inactive in another. Calls of active or inactive are those of the source. How the source made its calls, unless noted: active means hit-call score of the fitted dose curve at least 0.9, where 1 is the maximum; inactive means score below 0.9.
# Columns and labels:
# [1] = target: Retinoic acid receptor RXR-alpha (Homo sapiens) (UniProt P19793); experiment: OT_NURR1_NURR1RXRa_1440: Odyssey Thera (OT) 24-hour HEK293T Protein Complementation Assay for Nurr1/retinoid X receptor (RXR) (AID 2283386; active means hit-call score of the fitted dose curve at least 0.9, where 1 is the maximum)
# Chain of Retinoic acid receptor RXR-alpha (Homo sapiens) (P19793 whole entry, looked up, the tested form may be a part): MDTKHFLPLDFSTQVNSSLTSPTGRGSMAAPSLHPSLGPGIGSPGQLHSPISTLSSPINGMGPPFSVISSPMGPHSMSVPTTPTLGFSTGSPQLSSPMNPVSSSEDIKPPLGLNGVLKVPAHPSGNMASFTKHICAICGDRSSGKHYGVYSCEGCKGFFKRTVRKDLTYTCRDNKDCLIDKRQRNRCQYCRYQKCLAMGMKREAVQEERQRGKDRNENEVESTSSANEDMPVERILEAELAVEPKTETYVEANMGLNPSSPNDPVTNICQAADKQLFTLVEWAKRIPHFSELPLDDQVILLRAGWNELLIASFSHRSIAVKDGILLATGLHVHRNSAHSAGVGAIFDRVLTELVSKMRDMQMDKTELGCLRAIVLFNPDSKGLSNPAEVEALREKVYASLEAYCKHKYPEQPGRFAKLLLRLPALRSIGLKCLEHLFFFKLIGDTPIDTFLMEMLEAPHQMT
# Summary of the method: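 Fluorescence PCA read-out; HEK293T; 24 h post-dose; bait/prey fused to reporter fragments; gain-of-signal fit vs DMSO negative control.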
# [2] = target: Peroxisome proliferator-activated receptor gamma (Homo sapiens) (UniProt P37231); experiment: OT_PPARg_PPARgSRC1_0480: Odyssey Thera (OT) 8-hour Protein-Complementation Assay for Peroxisome Proliferator-activated Receptor Gamma / SRC-1 Co-activator (AID 2283387; active means hit-call score of the fitted dose curve at least 0.9, where 1 is the maximum;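 further: nuclear to cytoplasmic split Venus YFP fluorescence ratio reporting PPARg SRC-1 interaction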)
# Chain of Peroxisome proliferator-activated receptor gamma (Homo sapiens) (P37231 whole entry, looked up, the tested form may be a part): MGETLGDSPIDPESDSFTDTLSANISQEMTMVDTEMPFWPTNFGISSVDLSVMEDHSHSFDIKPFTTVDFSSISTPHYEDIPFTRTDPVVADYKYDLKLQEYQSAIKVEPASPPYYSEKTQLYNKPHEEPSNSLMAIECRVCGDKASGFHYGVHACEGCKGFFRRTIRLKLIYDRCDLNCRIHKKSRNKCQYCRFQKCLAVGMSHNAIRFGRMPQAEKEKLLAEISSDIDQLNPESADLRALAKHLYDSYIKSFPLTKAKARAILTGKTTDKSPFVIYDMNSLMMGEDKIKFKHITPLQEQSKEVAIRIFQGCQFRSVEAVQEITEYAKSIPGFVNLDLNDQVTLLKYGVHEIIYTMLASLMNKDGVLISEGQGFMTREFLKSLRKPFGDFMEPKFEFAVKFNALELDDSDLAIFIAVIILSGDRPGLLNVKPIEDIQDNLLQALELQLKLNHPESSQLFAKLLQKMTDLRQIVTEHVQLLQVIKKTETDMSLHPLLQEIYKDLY
# Summary of the method: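 Read-out: 488 nm N/C fluorescence ratio from complemented Venus YFP fragments, ≥350 cells per image, gain-of-signal fitted against DMSO baseline. Fusions of PPARg/SRC-1 with IFP1/IFP2 expressed transiently in HEK293T; compounds applied 8 h.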
# [3] = target: Peroxisome proliferator-activated receptor gamma (Homo sapiens) (UniProt P37231); experiment: OT_PPARg_PPARgSRC1_1440: Odyssey Thera (OT) 24-hour Protein-Complementation Assay for Peroxisome Proliferator-activated Receptor Gamma/ SRC-1 Co-activator (AID 2283388; active means hit-call score of the fitted dose curve at least 0.9, where 1 is the maximum;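 further: nuclear to cytoplasmic ratio of reconstituted Venus YFP fluorescence in fixed imaged cells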)
# Summary of the method: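 Cells carrying the PPARg/SRC-1 fragment-complementation reporter receive compound for 24 hours, are fixed and counterstained with Draq5, then imaged. Increased nuclear relative to cytoplasmic YFP fluorescence above DMSO baseline indicates binding activity.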
# [4] = CEETOX_H295R_11DCORT: CeeTox H295R High-throughput Steroidogenesis Assay for 11-Deoxycortisol (11DCORT) (AID 2283432); settings: actives raise or lower the signal
# Summary of the method: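 H295R cells; 10 uM forskolin prestim 48 h; compound in 0.1% DMSO 48 h; media extracted with MTBE; 11-deoxycortisol by LC-MS/MS, 7-point standard curve; gain/loss vs DMSO baseline; viability by MTT in same wells.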
# [5] = CEETOX_H295R_OHPREG: CeeTox H295R High-throughput Steroidogenesis Assay for OH-Pregnenolone (OHPREG) (AID 2283434); settings: actives raise or lower the signal
# Summary of the method: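 H295R, 10 uM forskolin pre-stim 48 h; test chemical 48 h, 0.1% DMSO final. MTBE extraction, reverse-phase C18 HPLC-ESI+ MS/MS of medium. Gain/loss vs DMSO; viability by MTT in same wells.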
# [6] = CEETOX_H295R_OHPROG: CeeTox H295R High-throughput Steroidogenesis Assay for OH-Progesterone (OHPROG) (AID 2283435); settings: actives raise or lower the signal;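 on AC50: 17alpha-hydroxyprogesterone secreted into medium measured by HPLC-MS/MS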
# Summary of the method: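 HPLC-MS/MS quantification of 17alpha-hydroxyprogesterone secreted by H295R cells after 48 h chemical exposure, following 48 h 10 uM forskolin prestimulation. Gain or loss of signal fitted relative to DMSO. Viability checked by MTT in the same wells.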
# [7] = CEETOX_H295R_ANDR: CeeTox H295R High-throughput Steroidogenesis Assay for Androstenedione (ANDR) (AID 2283436); settings: actives raise or lower the signal;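 further: human H295R adrenal cells exposed for 48 h with androstenedione measured in medium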
# Summary of the method: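 48 h chemical exposure, H295R cells, DMEM/F12 + ITS+ and Nu-Serum. Medium androstenedione: MTBE extraction, C18 reverse-phase HPLC, ESI+ MS/MS. Fit bidirectional vs DMSO; MTT viability in same wells.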
# [8] = CEETOX_H295R_CORTIC: CeeTox H295R High-throughput Steroidogenesis Assay for Corticosterone (CORTIC) (AID 2283437); settings: actives raise or lower the signal;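 further: corticosterone secreted into medium quantified by mass spectrometry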
# Summary of the method: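 48 h forskolin (10 uM) prestim, then 48 h chemical exposure, final DMSO 0.1%. Readout: corticosterone in medium by LC-MS/MS after MTBE extraction. Gain/loss fit vs DMSO; MTT viability in same wells.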
# [9] = CEETOX_H295R_CORTISOL: CeeTox H295R High-throughput Steroidogenesis Assay for Cortisol (AID 2283438); settings: actives raise or lower the signal;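 further: cortisol secreted into medium quantified by LC-MS/MS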
# Summary of the method: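 Read-out: cortisol in culture medium by reverse-phase C18 HPLC with ESI-positive tandem MS, after MTBE liquid-liquid extraction. Cells: human adrenal H295R, forskolin-primed (10 uM, 48 h) before 48 h chemical exposure in 0.1% DMSO.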
# [10] = CEETOX_H295R_DOC: CeeTox H295R High-throughput Steroidogenesis Assay for DOC (AID 2283439); settings: actives raise or lower the signal
# Summary of the method: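 Human adrenocortical H295R cells, passages up to 10, received 10 uM forskolin for 48 h before chemical addition. After another 48 h exposure in 0.1% DMSO, secreted DOC was measured by LC-MS/MS, with gain or loss fitted against DMSO controls.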
# [11] = CEETOX_H295R_PROG: CeeTox H295R High-throughput Steroidogenesis Assay for Progesterone (PROG) (AID 2283442); settings: actives raise or lower the signal
# Summary of the method: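 Measured analyte is progesterone secreted by H295R cells at 48 h of chemical treatment, following 10 uM forskolin priming. Quantitation used HPLC-MS/MS against a 7-point standard curve; cytotoxicity was checked by MTT absorbance.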
# [12] = read-out: Fatty acid synthase (Homo sapiens) (UniProt P49327); experiment: LTEA_HepaRG_FASN: Life Technologies and Expression Analysis (LTEA) Assay for Fatty Acid Synthase (FASN) using HepaRG (AID 2283448); settings: mRNA level, 48 h; actives raise or lower the signal;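 on AC50: differentiated human HepaRG liver cells in serum-free induction medium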
# Summary of the method: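 HepaRG, 48 h exposure, 8-pt half-log series top 100 uM, 0.5% DMSO vehicle, duplicates. Readout: FASN transcript by Fluidigm qRT-PCR; housekeeping-normalized; bidirectional curve fit vs DMSO baseline.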
# [13] = read-out: Cyclin D2 (CCND2), CCND2 (gene 894); experiment: LTEA_HepaRG_CCND2: Life Technologies and Expression Analysis (LTEA) Assay for Cyclin D2 (CCND2) using HepaRG (AID 2283449); settings: mRNA level, 48 h; actives raise or lower the signal;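 further: CCND2 transcript measured by TaqMan qRT-PCR and normalised to three housekeeping genes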
# Summary of the method: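 HepaRG, 48 h dosing, 8-pt half-log curve from 100 uM, 0.5% DMSO; duplicate wells. Readout: CCND2 transcript by microfluidic qRT-PCR, housekeeping-normalised; bidirectional fit vs DMSO baseline.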
# [14] = read-out: Cyclin Dependent Kinase Inhibitor 1A (CDKN1A), CDKN1A (gene 1026); experiment: LTEA_HepaRG_CDKN1A: Life Technologies and Expression Analysis (LTEA) Assay for Cyclin Dependent Kinase Inhibitor 1A (CDKN1A) using HepaRG (AID 2283450); settings: mRNA level, 48 h; actives raise or lower the signal
# Summary of the method: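 Gain or loss of CDKN1A transcript is scored by bidirectional fitting against 0.5% DMSO vehicle. Human HepaRG cultures receive chemicals for 48 h across an 8-point series peaking at 100 uM; expression comes from qRT-PCR.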
# [15] = read-out: Cyclin D1 (CCND1), CCND1 (gene 595); experiment: LTEA_HepaRG_CCND1: Life Technologies and Expression Analysis (LTEA) Assay for Cyclin D1 (CCND1) using HepaRG (AID 2283451); settings: mRNA level, 48 h; actives raise or lower the signal;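 on AC50: differentiated human HepaRG liver cells in serum-free induction medium; TaqMan qRT-PCR transcript level normalised to ACTB GAPDH and POLR2A housekeeping genes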
# Summary of the method: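 Expression change is measured by qRT-PCR in HepaRG cells after 48 h treatment across eight concentrations topping at 100 uM, with duplicate wells and DMSO (0.5%) serving as baseline for bidirectional fitting.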
# [16] = read-out: catalase (CAT), CAT (gene 847); experiment: LTEA_HepaRG_CAT: Life Technologies and Expression Analysis (LTEA) Assay for catalase (CAT) using HepaRG (AID 2283452); settings: mRNA level, 48 h; actives raise or lower the signal;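 on AC50: TaqMan qRT-PCR signal normalized to ACTB GAPDH and POLR2A housekeeping genes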
# Summary of the method: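 HepaRG cells in serum-free induction medium, 0.5% DMSO vehicle, exposed 48 h in duplicate over 8 half-log concentrations from 100 uM. CAT mRNA measured by qRT-PCR, normalized to ACTB, GAPDH, POLR2A; bidirectional fit versus DMSO.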
# [17] = read-out: flavin-containing dimethylaniline monooxygenases 3 (FMO3), FMO3 (gene 2328); experiment: LTEA_HepaRG_FMO3: Life Technologies and Expression Analysis (LTEA) Assay for flavin-containing dimethylaniline monooxygenases 3 (FMO3) using HepaRG (AID 2283453); settings: mRNA level, 48 h; actives raise or lower the signal;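 on AC50: differentiated human HepaRG liver cells in serum-free induction medium; FMO3 transcript by TaqMan qRT-PCR normalized to ACTB GAPDH and POLR2A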
# Summary of the method: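 Eight-point concentration-response in serum-free HepaRG cultures (top 100 uM, 0.5% DMSO, 48 h). Read-out: FMO3 mRNA level normalized to three endogenous control genes, fitted bidirectionally versus vehicle.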
# [18] = read-out: Tumor necrosis factor receptor superfamily member 6 (Homo sapiens) (UniProt P25445); experiment: LTEA_HepaRG_FAS: Life Technologies and Expression Analysis (LTEA) Assay for Fas cell surface death receptor (FAS) using HepaRG (AID 2283447); settings: mRNA level, 48 h; actives raise or lower the signal
# Summary of the method: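 Differentiated HepaRG cells in serum-free induction medium were exposed 48 h to 8 half-log concentrations up to 100 uM in 0.5% DMSO, in duplicate. FAS mRNA was measured by qRT-PCR normalised to ACTB, GAPDH and POLR2A; bidirectional fit versus DMSO.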
# [19] = CEETOX_H295R_ESTRADIOL: CeeTox H295R High-throughput Steroidogenesis Assay for Estradiol (AID 2283440); settings: actives raise or lower the signal;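 further: estradiol secreted into medium quantified by LC-MS/MS after dansyl derivatisation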
# Summary of the method: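 Readout is estradiol in conditioned medium, quantified by reverse-phase HPLC-MS/MS against a 7-point standard curve. Cells: H295R, forskolin-stimulated, then dosed 48 h in 0.1% DMSO; activity fitted in both directions relative to DMSO.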
# [20] = CEETOX_H295R_ESTRONE: CeeTox H295R High-throughput Steroidogenesis Assay for Estrone (AID 2283441); settings: actives raise or lower the signal;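 further: estrone secreted into medium measured by LC-MS/MS after dansyl derivatization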
# Summary of the method: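 Forskolin-stimulated H295R cells are treated 48 h with chemical, and estrone in the medium is measured by LC-MS/MS. Activity is fitted in both directions relative to DMSO controls, with chemicals diluted until MTT viability reaches at least 70%.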
# Chain of Fatty acid synthase (Homo sapiens) (P49327 whole entry, looked up): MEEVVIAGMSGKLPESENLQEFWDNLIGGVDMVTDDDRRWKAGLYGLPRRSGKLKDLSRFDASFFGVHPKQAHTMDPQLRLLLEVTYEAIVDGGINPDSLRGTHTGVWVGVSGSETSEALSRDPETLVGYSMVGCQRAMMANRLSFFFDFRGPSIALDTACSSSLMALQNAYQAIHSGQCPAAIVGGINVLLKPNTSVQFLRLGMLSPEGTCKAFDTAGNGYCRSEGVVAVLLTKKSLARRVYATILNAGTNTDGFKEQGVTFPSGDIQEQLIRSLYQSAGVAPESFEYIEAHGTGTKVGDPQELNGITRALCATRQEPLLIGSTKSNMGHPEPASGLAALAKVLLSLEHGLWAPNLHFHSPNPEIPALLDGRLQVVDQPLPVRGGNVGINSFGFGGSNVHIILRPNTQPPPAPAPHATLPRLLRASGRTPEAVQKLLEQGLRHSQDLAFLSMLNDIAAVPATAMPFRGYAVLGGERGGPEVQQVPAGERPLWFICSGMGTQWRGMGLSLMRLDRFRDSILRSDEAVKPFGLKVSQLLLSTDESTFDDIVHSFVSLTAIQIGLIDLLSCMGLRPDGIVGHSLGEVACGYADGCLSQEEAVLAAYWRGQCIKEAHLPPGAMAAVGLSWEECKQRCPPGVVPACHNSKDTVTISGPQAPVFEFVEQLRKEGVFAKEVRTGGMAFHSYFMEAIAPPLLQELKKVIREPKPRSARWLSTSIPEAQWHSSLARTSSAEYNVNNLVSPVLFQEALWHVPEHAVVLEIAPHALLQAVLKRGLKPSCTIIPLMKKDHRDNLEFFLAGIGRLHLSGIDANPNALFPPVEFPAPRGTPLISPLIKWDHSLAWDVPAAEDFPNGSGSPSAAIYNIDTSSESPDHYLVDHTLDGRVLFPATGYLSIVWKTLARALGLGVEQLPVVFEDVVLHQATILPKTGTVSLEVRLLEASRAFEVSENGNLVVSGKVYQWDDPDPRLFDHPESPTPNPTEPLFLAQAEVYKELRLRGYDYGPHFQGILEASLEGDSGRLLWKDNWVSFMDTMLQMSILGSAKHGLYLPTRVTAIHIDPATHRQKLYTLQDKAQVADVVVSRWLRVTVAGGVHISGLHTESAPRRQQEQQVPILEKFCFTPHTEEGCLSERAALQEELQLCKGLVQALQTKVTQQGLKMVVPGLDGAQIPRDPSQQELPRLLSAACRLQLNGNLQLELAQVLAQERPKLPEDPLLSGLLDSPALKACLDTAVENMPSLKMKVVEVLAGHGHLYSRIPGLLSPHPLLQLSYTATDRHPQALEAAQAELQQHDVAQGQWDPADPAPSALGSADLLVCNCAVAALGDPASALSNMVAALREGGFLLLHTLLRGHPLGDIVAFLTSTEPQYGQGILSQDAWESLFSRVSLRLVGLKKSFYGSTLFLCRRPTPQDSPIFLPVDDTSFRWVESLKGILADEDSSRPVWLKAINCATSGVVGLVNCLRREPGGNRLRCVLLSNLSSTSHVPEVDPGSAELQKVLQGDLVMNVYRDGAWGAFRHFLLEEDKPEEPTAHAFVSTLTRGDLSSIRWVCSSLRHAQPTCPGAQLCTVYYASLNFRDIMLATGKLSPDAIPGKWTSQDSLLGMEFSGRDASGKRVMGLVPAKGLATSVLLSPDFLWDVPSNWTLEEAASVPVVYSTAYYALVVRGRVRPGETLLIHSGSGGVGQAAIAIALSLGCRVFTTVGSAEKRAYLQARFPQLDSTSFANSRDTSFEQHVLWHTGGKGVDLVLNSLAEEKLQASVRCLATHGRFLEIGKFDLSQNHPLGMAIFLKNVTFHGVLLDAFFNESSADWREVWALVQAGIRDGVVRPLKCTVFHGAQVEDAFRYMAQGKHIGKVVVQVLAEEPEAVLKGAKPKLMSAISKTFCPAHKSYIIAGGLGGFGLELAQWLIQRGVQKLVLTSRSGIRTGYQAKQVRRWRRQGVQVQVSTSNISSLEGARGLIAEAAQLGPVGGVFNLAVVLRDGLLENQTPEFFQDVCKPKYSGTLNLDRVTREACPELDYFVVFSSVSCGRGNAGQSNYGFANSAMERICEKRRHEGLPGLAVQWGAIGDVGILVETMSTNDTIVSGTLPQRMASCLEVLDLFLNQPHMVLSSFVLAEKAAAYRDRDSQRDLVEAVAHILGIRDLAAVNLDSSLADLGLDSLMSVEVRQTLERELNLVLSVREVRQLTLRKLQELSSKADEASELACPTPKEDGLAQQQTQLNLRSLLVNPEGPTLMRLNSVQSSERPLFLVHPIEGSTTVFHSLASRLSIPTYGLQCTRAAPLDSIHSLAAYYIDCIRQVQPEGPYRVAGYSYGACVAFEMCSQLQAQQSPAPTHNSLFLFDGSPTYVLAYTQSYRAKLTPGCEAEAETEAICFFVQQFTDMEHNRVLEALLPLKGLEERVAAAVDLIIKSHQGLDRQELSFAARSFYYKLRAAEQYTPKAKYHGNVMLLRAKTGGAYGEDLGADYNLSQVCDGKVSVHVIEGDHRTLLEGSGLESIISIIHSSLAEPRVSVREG
structure (smiles),measurement,setting,value
CCOC(=O)COc1cc(-c2nn(C)c(OC(F)F)c2Cl)c(F)cc1Cl,outcome,[1],inactive
same,outcome,[2],inactive
same,outcome,[3],inactive
same,outcome,[4],inactive
same,outcome,[5],inactive
same,outcome,[6],inactive
same,outcome,[7],inactive
same,outcome,[8],inactive
same,outcome,[9],inactive
same,outcome,[10],inactive
same,outcome,[11],inactive
same,outcome,[12],inactive
same,outcome,[13],inactive
same,outcome,[14],inactive
same,outcome,[15],inactive
same,outcome,[16],inactive
same,outcome,[17],inactive
CCCSP(=O)(OCC)Oc1ccc(Br)cc1Cl (stereo not given),outcome,[1],inactive
same,outcome,[2],inactive
same,outcome,[3],inactive
same,outcome,[5],inactive
same,outcome,[6],inactive
same,outcome,[11],inactive
same,outcome,[18],inactive
same,outcome,[12],inactive
same,outcome,[13],inactive
same,outcome,[14],inactive
same,outcome,[15],inactive
same,outcome,[16],inactive
CCCCOC(=O)c1ccccc1C(=O)O,outcome,[1],inactive
same,outcome,[2],inactive
same,outcome,[3],inactive
same,outcome,[18],inactive
same,outcome,[12],inactive
same,outcome,[13],inactive
same,outcome,[14],inactive
same,outcome,[15],inactive
same,outcome,[16],inactive
CON=C(C(=O)OC)c1ccccc1CON=C(C)c1cccc(C(F)(F)F)c1,outcome,[1],inactive
same,outcome,[2],inactive
same,outcome,[3],inactive
same,outcome,[18],inactive
same,outcome,[12],inactive
same,outcome,[13],inactive
same,outcome,[14],inactive
same,outcome,[15],inactive
same,outcome,[16],inactive
same,outcome,[17],inactive
C[Si](Cn1cncn1)(c1ccc(F)cc1)c1ccc(F)cc1,outcome,[1],inactive
same,outcome,[2],inactive
same,outcome,[3],inactive
same,outcome,[5],inactive
same,outcome,[6],inactive
same,outcome,[11],inactive
same,AC50,[12],91.6 µM (active)
same,outcome,[13],inactive
same,AC50,[14],50 µM (active)
same,AC50,[15],40.3 µM (active)
same,AC50,[16],50 µM (active)
same,AC50,[17],37.5 µM (active)
CNC(=O)ON=C(SC)C(=O)N(C)C,outcome,[1],inactive
same,outcome,[2],inactive
same,outcome,[3],inactive
same,outcome,[5],inactive
same,outcome,[6],inactive
same,outcome,[7],inactive
same,outcome,[19],inactive
same,outcome,[20],inactive
same,outcome,[11],inactive
same,outcome,[18],inactive
same,outcome,[12],inactive
same,outcome,[13],inactive
same,outcome,[14],inactive
same,outcome,[15],inactive
same,outcome,[16],inactive
CC1(C(=O)Nc2ccc(O)c(Cl)c2Cl)CCCCC1,outcome,[1],inactive
same,outcome,[2],inactive
same,outcome,[3],inactive
same,AC50,[5],7.52 µM (active)
same,AC50,[6],9.28 µM (active)
same,AC50,[11],7.63 µM (active)
same,outcome,[18],inactive
same,outcome,[13],inactive
same,outcome,[14],inactive
same,outcome,[15],inactive
same,outcome,[16],inactive
CN(C)[C@@H]1C(=O)C(C(N)=O)=C(O)[C@@]2(O)C(=O)C3=C(O)c4c(O)cccc4[C@@](C)(O)[C@H]3[C@H](O)[C@@H]12,AC50,[1],23.7 µM (active)
same,outcome,[1],inactive
same,outcome,[2],inactive
same,outcome,[3],inactive
same,outcome,[12],inactive
same,outcome,[13],inactive
same,outcome,[14],inactive
same,outcome,[15],inactive
same,outcome,[16],inactive
